From PubChem BioAssay (Tox21) come the findings set out here.

The structures appear in SMILES notation. Records with an inconclusive call do not appear. A call without a number means that no potency is given here. The source made the active and inactive calls. The call rests on the fitted dose curve; in most records, active means well fitted activation curve with a large enough effect in the signal ratio in the repeat runs (not every such curve was filed as active); inconclusive means weak or mixed curves, or effect the other way; inactive means flat fitted curve, though single readings scatter; the % refers to the signal ratio.

This assay deals with Bile acid receptor (Homo sapiens) (UniProt Q96RI1). Briefly: qHTS assay to identify small molecule agonists of the farnesoid-X-receptor (FXR) signaling pathway (AID 743220). Conditions: HEK293T FXR-UAS-bla, beta-lactamase FRET ratio, 16 h; series mostly up to 62.6 µM. From the text: National Center for Advancing Translational Sciences [NCATS]
Sequence of Bile acid receptor (Homo sapiens) (Q96RI1 whole entry, looked up): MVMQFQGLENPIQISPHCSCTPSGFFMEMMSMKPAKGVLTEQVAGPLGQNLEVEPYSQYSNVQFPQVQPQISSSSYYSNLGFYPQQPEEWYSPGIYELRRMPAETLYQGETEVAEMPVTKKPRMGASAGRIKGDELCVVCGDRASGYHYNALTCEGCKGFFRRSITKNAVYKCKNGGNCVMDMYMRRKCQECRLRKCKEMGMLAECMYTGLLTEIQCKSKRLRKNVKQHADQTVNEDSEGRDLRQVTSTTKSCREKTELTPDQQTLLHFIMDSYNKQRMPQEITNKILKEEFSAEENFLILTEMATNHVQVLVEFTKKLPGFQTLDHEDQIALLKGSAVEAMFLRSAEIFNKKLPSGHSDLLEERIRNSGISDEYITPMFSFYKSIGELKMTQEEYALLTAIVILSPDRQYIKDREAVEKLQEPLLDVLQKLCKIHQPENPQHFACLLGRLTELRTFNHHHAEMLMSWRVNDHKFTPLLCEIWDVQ
NIH Chemical Genomics Center [NCGC]
U.S. Environmental Protection Agency [EPA]
National Institutes of Environmental Health Sciences [NIEHS]
National Toxicology Program [NTP]
U.S. Food and Drug Administration [FDA]
The farnesoid-X-receptor (FXR), a nuclear hormone receptor, is highly expressed in liver, intestine, kidney and adrenal cortex. Natural ligands of FXR are the bile acids (Cholic acid, Chenodeoxy cholic acid etc). FXR is an important regulator of diverse metabolic pathways, including the bile acid homeostasis, lipid and glucose metabolisms. FXR regulates the expression of target genes by binding either as a monomer or as a heterodimer with the retinoid X receptor (RXR). Numerous studies have reported that FXR exerts protective function during cholestasis, diabetes, liver regeneration, and cancer. To identify compounds that activate FXR signaling, GeneBLAzer FXR-UAS-bla HEK 293T cell line (Invitrogen, Carlsbad, CA) containing a beta-lactamase reporter gene under the control of a UAS response element was used to screen the Tox21 10K compound library.
Tox21 Assay Protocol Summary:
FXR-bla cells were dispensed at 5000 cells/5uL/well in 1536-well black wall/clear bottom plates using a Multidrop Combi (Thermo Fisher Scientific, Waltham, MA) dispenser. After the assay plates were incubated at 37C and 5% CO2 for 5 h, 23 nL of compounds dissolved in DMSO, positive controls or DMSO only was transferred to the assay plate by a Pintool station (Kalypsys, San Diego, CA). The assay plates were incubated at 37C for 16 h. After 1 uL of LiveBLAzerTM B/G FRET substrate was added using a Bioraptr Flying Reagent Dispenser (FRD) workstation (Beckman Coulter, Indianapolis, IN), the plates were incubated at room temperature for 2 h, and fluorescence intensity was measured by an Envision plate reader (PerkinElmer, Shelton, CT).
A general note: Quantitative high-throughput screening tests each substance at several concentrations.
As for `O=C(N/N=C/c1ccccc1O)c1ccncc1`, the Potency entry was “inactive”. Turning to `CSc1ccc2c(c1)C(N1CCN(C)CC1)Cc1ccccc1S2` (stereo not given), the Potency entry is “inactive”.

As for `CO[Si](CCCNc1ccccc1)(OC)OC`, the Potency entry was “inactive”. With `COc1cccc(N)c1`, the Potency entry was “inactive”.

Take `COc1cc(/C=C/C(=O)O[C@H]2CC[C@]34C[C@]35CC[C@]3(C)[C@@H]([C@H](C)CCC=C(C)C)CC[C@@]3(C)[C@@H]5CC[C@H]4C2(C)C)ccc1O`: the Potency result was “inactive”. On to `CCC(Cl)C(Cl)C(Cl)CC(Cl)C(Cl)C(C)Cl` (stereo not given), for which the Potency entry was “inactive”.

Regarding `CC(C)(C)C(=O)OCOC(=O)[C@@H]1N2C(=O)[C@@H](NC(=O)[C@H](N)c3ccccc3)[C@H]2SC1(C)C`, the Potency result was “inactive”.

Consider `Cc1onc(-c2ccccc2Cl)c1C(=O)N[C@@H]1C(=O)N2[C@@H]1SC(C)(C)[C@@H]2C(=O)O`, for which the Potency entry is “inactive”. With `CCCCCOC(=O)CCCC`, the Potency entry is “inactive”. Consider `Fc1ccc([C@@H]2CCNC[C@H]2COc2ccc3c(c2)OCO3)cc1`, for which the Potency entry is “inactive”. Regarding `O=c1[nH]cnc2nc[nH]c12`, the Potency entry is “inactive”.

In the case of `CC(C)(C)c1ccc(C(=O)O)cc1`, the Potency entry is “inactive”. The result for `CCCCCCCCCCCCCCCS(=O)(=O)Oc1ccccc1` reads “inactive”. Take `CC(C)(C)CC(C)(C)c1ccc(OCCOCC[N+](C)(C)Cc2ccccc2)cc1`: the Potency result is “inactive”. The result for `CCCCCCCCOc1ccccc1C(=O)Nc1ccc(C(=O)OCC[N+](C)(CC)CC)cc1` reads “inactive”; that for `COc1cc(-c2ccc(N=C=O)c(OC)c2)ccc1N=C=O`, “inactive”; that for `CCC(C)Nc1ccc(NC(C)CC)cc1` (stereo not given), “inactive”.

For `O=C(c1ccc(O)cc1O)c1ccc(O)cc1O`, the Potency result is “inactive”.

Consider `Oc1ccc(Cl)cc1Sc1cc(Cl)ccc1O`, for which the Potency result is “inactive”. For `CC(C)(C)NC(=O)[C@@H]1C[C@@H]2CCCC[C@@H]2CN1C[C@@H](O)[C@H](Cc1ccccc1)NC(=O)[C@H](CC(N)=O)NC(=O)c1ccc2ccccc2n1`, the Potency entry was “inactive”. As for `Clc1ccc2cc3ccccc3cc2c1`, the Potency result is “inactive”. As to `CCOc1nc2cccc(C(=O)OC(C)OC(=O)OC3CCCCC3)c2n1Cc1ccc(-c2ccccc2-c2nn[nH]n2)cc1` (stereo not given), the Potency result was “inactive”. Consider `O=C1C=CC(=O)N1`, for which the Potency result is “inactive”. Take `C[C@H]1[C@H]2CC[C@H]3[C@@H]4CC=C5C[C@@H](N(C)C)CC[C@]5(C)[C@H]4CC[C@]23CN1C`: the Potency entry is “inactive”. Turning to `Nc1ccccc1O`, the Potency entry is “inactive”.

On to `Cc1ccc(-n2nc(C(C)(C)C)cc2NC(=O)Nc2ccc(OCCN3CCOCC3)c3ccccc23)cc1`, for which the Potency entry was “inactive”.

Regarding `Clc1ccc2nsnc2c1NC1=NCCN1`, the Potency entry was “inactive”.

For the compound `O=[N+]([O-])c1cc(Cl)c(Cl)c(Cl)c1Cl`, the Potency entry is “inactive”. Consider `CC(=O)OCC(C)OC(C)=O` (stereo not given), for which the Potency result is “inactive”.

`C=C(C)C(=O)OCC(O)COc1ccc(C(C)(C)c2ccc(OCC(O)COC(=O)C(=C)C)cc2)cc1` (stereo not given): the Potency entry is “inactive”. As to `O=C(O)c1c(Cl)cccc1Cl`, the Potency result was “inactive”.

Turning to `Oc1ccc2c(c1)-c1ccccc1C2`, the Potency entry is “inactive”.

In the case of `O=C(O)c1ccc(Cl)c(Cl)c1`, the Potency result was “inactive”. In the case of `Cc1cc2c(cc1C(F)(F)F)N(C(=O)Nc1ccc(Oc3cccnc3C)nc1)CC2` it was “inactive”. On to `O=C1CCCCCN1SSN1CCCCCC1=O`, for which the Potency entry is “inactive”.

For `O=c1c(-c2ccccc2)c1-c1ccccc1`, the Potency entry is “inactive”. As for `CSc1ccc(/C=C2/C(C)=C(CC(=O)O)c3cc(F)ccc32)cc1`, the Potency result was “inactive”. Consider `Oc1ccc2cc(SSc3ccc4cc(O)ccc4c3)ccc2c1`, for which the Potency result was “inactive”. Regarding `CCCCCCOC(=O)c1ccc(O)cc1`, the Potency entry was “inactive”. Turning to `CN1CCN(CCC(=O)N2c3ccccc3Sc3ccc(C(F)(F)F)cc32)CC1`, the Potency entry is “inactive”.
